# Data reported in PubChem BioAssay.
# Where “and” joins values, the source holds several entries; their conditions need not be identical. Equal entries are not always repeated. The source holds several records for some structures; these can differ, active in one and inactive in another. Calls of active or inactive are those of the source.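 The calls were made as follows, unless noted: active = thallium flux through the channel raised or lowered by more than 3 SD from vehicle-only wells, actives on both sides; inactive = the rest.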
# Assays:
# [1] = test system: Hepatitis C virus NS3 helicase; assay: HCV NS3 helicase inhibitors, primary screen, biochemical, fluorescence polarization, NIH Clinical Collection (AID 743270; call rule not given here); settings: NS3 helicase binding to Cy5-dT15 DNA, stronger effect = higher value, concentration not given here
# [2] = target: Single-stranded DNA-binding protein (Escherichia coli (strain K12)) (UniProt P0AGE0); assay: E. coli SSB displacement from DNA, counter-screen for HCV NS3 helicase inhibitor project, biochemical, fluorescence polarization, NIH Clinical Collection (AID 743271; in the data active = inhibition above about 28%); settings: stronger effect = higher value, concentration not given here
# [3] = fluorescence interference in NS3h assay format, artefact control for HCV NS3 helicase inhibitor project, biochemical, NIH Clinical Collection (AID 743272; call rule not given here;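 also: HCV NS3 helicase with a Cy5 labelled single stranded DNA probe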); settings: fluorescence interference counterscreen, stronger effect = lower value
# [4] = stimulators of nuclear beta-catenin in C2C12, primary screen, imaging, WNT3A-conditioned medium, mouse C2C12, NPC library (AID 1117326; in the data active = nuclear beta-catenin stimulation mostly above about 4.2%, no sharp cut-off; inactive = mostly below about 10%); settings: stronger effect = higher value
# [5] = stimulators of insulin release from INS-1E, primary screen, cell-based, 5 mM glucose, NPC library (AID 1117329;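 active = compound raises insulin release from rat beta cells at 5 mM glucose, no numeric limit stated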); settings: rat INS-1E insulin secretion, at 10 µM, stronger effect = higher value
# [6] = growth inhibition of GSK3B-pretreated HCT116 cells – cell-based, CellTiter-Glo, 0.2 to 20 µM (AID 1117336;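 active = compounds lowering colon cancer cell viability after pretreatment blocking the GSK3B kinase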); settings: HCT116 viability after GSK3B inhibitor, at 20 µM, stronger effect = higher value
# [7] = inhibition of endothelial tube formation, primary screen, imaging, VEGF stimulated, CD31 staining, tube area, NPC library (AID 1117340;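 active = compound that reduces growth-factor-driven endothelial tube area in a mixed cell culture, no cutoff stated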); settings: VEGF-stimulated ADSC/ECFC co-culture, at 10 µM, stronger effect = higher value
# [8] = glucagon-like peptide 1 release enhancers, primary assay, NCI-H716 cell line, NPC library (AID 1117341;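 active = compound raises GLP1 secretion from the human gut endocrine cells, with no numeric limit stated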); settings: NCI-H716 cells, at 10 µM, stronger effect = higher value
# [9] = HCT116 colon cancer cell growth inhibition, primary screen, CellTiter-Glo luminescence, NPC library (AID 1117342;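 active = compounds that lower survival of HCT116 colon cancer cells in the luminescence readout, no numeric limit stated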); settings: at 20 µM (top of the series)
# [10] = CellTiter-Glo luminescent readout of SW480 viability loss, NPC library primary (AID 1117343;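 active = compounds that lower viability of the colon cancer cells in the luminescence readout, with no numeric limit stated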); settings: CellTiter-Glo luminescence; at 20 µM (top of the series)
# [11] = decreased DLD-1 cellular survival, CellTiter-Glo luminescent readout, NPC compound collection, primary HTS (AID 1117346;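 active = compounds that lower survival of DLD-1 colon cancer cells in the luminescence readout, no cutoff given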); settings: DLD-1 viability, CellTiter-Glo luminescence; at 20 µM (top of the series)
# [12] = target: 6-phosphogluconate dehydrogenase, decarboxylating (Homo sapiens) (UniProt P52209); assay: 6PGD enzyme inhibitors, primary screen, biochemical, human, recombinant enzyme, NADPH absorbance (AID 1159550;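 active = at least 20% inhibition of 6-phosphogluconate dehydrogenase activity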); settings: recombinant 6PGD, NADPH absorbance 341 nm; at 10 µM; stronger effect = higher value
# [13] = differential killing of epithelial or mesenchymal cells, primary screen, imaging, PC-3E GFP, TEM4-18 mCherry, co-culture (AID 1345086;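 active = compounds killing one labelled cell type while sparing the other, by normalised counts and ratio limits, not self-fluorescent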;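 as to all read-outs here: cells exposed to compound for 72 h before imaging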;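 as to red/green cell ratio (normalised): normalised mesenchymal count divided by normalised epithelial count so high means epithelial killing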); settings: imaging cell counts, at 1 µM; for red/green cell ratio (normalised): actives lie on both sides, counts scaled to control wells, 1 = unselective
# [14] = survival rescue of mitochondrial mutant cells in low glucose, primary screen, MELAS cybrids, Rieske KO mouse fibroblasts, CellTiter-Glo (AID 1508586;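 active = mean z-score across replicates of 1.96 or higher in either the MELAS or the Rieske mutant cell line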;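 also: z relative to plate mean and SD of compound and empty wells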)
# [15] = target: NAD(+) hydrolase SARM1 (Homo sapiens) (UniProt Q6SZW1); assay: SARM1 TIR NADase inhibitors, cell lysate, NAD-Glo luminescence (AID 1508614;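 active = compound whose remaining NAD level is above about 45 nM, limit read from the data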;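 also: higher remaining NAD means stronger inhibition of SARM1 NADase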); settings: SAM-TIR HEK293T lysate NADase, at 1 µM, stronger effect = higher value
# [16] = target: Mitogen-activated protein kinase 7 (Homo sapiens) (UniProt Q13164); assay: ERK5 transactivation activators in reporter cells, primary screen, cell-based, HTS (AID 1508626;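 active = luciferase signal above three times the same-plate solvent-only control wells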;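 also: luciferase driven by Gal4-ERK5 fusion binding five Gal4 sites before minimal TATA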); settings: HeLa Gal4-ERK5 transactivation, 18 h, at 5 µM, stronger effect = higher value
# [17] = test system: F380Y; assay: modulators of BK channel variants, profiling panel, selectivity assay, cell-based, U2OS BacMam, thallium flux, beta subunits (AID 1259406); settings: at 30 µM;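 also: initial slope of Thallos dye fluorescence rise after thallium is added; log ratio against the mean of 0.3% DMSO vehicle wells on the same plate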
# [18] = test system: F380Y/beta2Delta; assay: as above; settings: at 30 µM
# [19] = target: Calcium-activated potassium channel subunit alpha-1 (Homo sapiens) + Leucine-rich repeat-containing protein 26 (Homo sapiens) (UniProt Q12791+Q2I0M4); assay: as above; settings: F380Y/Slo1WT/gamma1, at 30 µM
# [20] = measured here: epithelial PC-3E GFP cell survival
# [21] = measured here: mesenchymal TEM4-18 mCherry cell survival
# [22] = MELAS cybrid survival, CellTiter-Glo 48 h, stronger effect = higher value
# [23] = Rieske KO mouse fibroblast survival, CellTiter-Glo 72 h
# Sequence of 6-phosphogluconate dehydrogenase, decarboxylating (Homo sapiens) (P52209 whole entry, looked up): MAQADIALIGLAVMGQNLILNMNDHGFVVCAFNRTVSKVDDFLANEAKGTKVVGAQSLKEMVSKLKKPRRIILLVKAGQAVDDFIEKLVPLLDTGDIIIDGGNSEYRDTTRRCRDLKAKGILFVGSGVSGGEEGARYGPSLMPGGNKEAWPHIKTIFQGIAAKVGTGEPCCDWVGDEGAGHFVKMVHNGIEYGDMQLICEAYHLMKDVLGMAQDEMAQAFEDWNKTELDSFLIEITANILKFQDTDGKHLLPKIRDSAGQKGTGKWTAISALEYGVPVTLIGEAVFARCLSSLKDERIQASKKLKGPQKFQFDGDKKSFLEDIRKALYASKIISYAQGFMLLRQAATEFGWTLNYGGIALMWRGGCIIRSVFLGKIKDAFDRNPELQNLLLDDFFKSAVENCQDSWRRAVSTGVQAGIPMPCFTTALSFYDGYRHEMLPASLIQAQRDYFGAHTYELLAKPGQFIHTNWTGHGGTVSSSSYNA
# Sequence of Calcium-activated potassium channel subunit alpha-1 (Homo sapiens) + Leucine-rich repeat-containing protein 26 (Homo sapiens) (Q2I0M4 whole entry, looked up, one chain of several): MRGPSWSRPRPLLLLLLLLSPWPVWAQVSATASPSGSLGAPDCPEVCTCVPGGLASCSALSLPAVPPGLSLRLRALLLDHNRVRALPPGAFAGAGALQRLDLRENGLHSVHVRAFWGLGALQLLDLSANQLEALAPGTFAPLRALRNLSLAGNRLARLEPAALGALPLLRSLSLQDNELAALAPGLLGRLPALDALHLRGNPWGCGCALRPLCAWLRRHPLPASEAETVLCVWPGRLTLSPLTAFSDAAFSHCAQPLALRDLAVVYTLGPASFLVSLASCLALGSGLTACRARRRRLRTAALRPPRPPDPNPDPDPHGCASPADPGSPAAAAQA
# Sequence of NAD(+) hydrolase SARM1 (Homo sapiens) (Q6SZW1 whole entry, looked up, the tested form may be a part): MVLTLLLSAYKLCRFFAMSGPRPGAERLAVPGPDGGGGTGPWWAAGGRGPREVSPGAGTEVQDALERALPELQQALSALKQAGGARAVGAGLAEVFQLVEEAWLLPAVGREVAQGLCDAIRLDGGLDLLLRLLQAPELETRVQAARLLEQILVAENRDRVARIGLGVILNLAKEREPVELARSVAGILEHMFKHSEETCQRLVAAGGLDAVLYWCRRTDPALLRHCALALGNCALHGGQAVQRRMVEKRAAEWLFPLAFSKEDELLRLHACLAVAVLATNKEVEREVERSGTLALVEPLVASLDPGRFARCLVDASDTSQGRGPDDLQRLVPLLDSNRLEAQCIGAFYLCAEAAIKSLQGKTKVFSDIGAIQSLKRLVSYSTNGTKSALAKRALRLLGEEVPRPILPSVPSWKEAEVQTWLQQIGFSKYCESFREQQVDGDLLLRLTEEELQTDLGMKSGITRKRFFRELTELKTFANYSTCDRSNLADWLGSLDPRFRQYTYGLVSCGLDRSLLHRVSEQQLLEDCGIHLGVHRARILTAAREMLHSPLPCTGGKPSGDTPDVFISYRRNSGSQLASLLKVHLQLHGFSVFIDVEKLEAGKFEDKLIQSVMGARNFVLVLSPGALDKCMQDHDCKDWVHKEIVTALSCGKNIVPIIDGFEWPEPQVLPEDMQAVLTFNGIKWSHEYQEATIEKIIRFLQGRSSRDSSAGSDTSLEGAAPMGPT
# Sequence of Mitogen-activated protein kinase 7 (Homo sapiens) (Q13164 whole entry, looked up, the tested form may be a part): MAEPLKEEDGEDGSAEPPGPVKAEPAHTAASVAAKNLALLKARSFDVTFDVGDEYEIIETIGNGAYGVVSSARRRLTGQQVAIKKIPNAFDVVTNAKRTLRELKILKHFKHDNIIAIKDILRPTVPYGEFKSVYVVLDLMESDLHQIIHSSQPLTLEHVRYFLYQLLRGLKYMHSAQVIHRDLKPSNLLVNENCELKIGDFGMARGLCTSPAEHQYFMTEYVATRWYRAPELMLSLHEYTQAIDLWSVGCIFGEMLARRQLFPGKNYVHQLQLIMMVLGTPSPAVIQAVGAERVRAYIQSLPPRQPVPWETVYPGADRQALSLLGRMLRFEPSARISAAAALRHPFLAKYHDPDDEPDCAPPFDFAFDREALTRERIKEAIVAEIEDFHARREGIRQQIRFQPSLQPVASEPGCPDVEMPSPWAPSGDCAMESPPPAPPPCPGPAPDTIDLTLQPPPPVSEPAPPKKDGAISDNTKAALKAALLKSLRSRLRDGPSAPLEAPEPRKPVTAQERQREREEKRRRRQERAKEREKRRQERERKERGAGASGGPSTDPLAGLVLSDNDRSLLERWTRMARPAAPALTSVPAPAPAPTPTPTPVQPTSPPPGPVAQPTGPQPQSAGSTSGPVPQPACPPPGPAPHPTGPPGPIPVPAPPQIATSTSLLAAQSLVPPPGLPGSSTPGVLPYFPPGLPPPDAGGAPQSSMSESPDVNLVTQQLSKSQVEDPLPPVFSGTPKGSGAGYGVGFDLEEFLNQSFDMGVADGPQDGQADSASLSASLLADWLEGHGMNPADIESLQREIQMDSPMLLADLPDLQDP
smiles,measurement,setting,value
OCCN1CCN(CCCN2c3ccccc3Sc3ccc(Cl)cc32)CC1,inhibition,[1],-2.27% (inactive)
same,inhibition,[2],1.81% (inactive)
same,fluorescence ratio,[3],0.84 (inactive)
same,nuclear beta-catenin stimulation,[4]; at 10 µM,73.5% (active)
same,nuclear beta-catenin stimulation,"[4]; stimulation, at 2 µM",2.8%
same,insulin secretion stimulation,[5],3.5% (inactive)
same,viability decrease,[6],99.5% (active)
same,tube area decrease,[7],104% (active)
same,GLP1 secretion stimulation,[8],45% (active)
same,inhibition of viability,[9],100% (active)
same,viability decrease (inhibition),[10],116% (active)
same,viability decrease (inhibition),[11],101% (active)
same,inhibition,[12],10.3% (inactive)
same,red/green cell ratio (normalised),[13],1.35 (inactive)
same,normalised cell number,[13]; [20],0.97
same,normalised cell number,[13]; [21],1.32
same,z-score,[14]; [22],0.299 (inactive)
same,z-score,[14]; [23],0.539
same,remaining NAD,[15],10 nM (inactive)
same,luciferase signal,[16],44 AU (inactive)
same,log fold change Tl+ flux,[17],0.23 (active)
same,log fold change Tl+ flux,[18],0.336 (active)
same,log fold change Tl+ flux,[19],-0.0145 (inactive)
O=C(CCCN1CC=C(n2c(=O)[nH]c3ccccc32)CC1)c1ccc(F)cc1,inhibition,[1],-5.15% (inactive)
same,inhibition,[2],-0.1% (inactive)
same,fluorescence ratio,[3],1 (inactive)
same,nuclear beta-catenin stimulation,[4]; at 10 µM,1% (inactive)
same,nuclear beta-catenin stimulation,"[4]; stimulation, at 2 µM",0.3%
same,insulin secretion stimulation,[5],2.7% (inactive)
same,viability decrease,[6],-5.9% (inactive)
same,tube area decrease,[7],16.2% (inactive)
same,GLP1 secretion stimulation,[8],-0.5% (inactive)
same,inhibition of viability,[9],28.5% (inactive)
same,viability decrease (inhibition),[10],10.4% (inactive)
same,viability decrease (inhibition),[11],3.7% (inactive)
same,inhibition,[12],12.8% (inactive)
same,red/green cell ratio (normalised),[13],0.96 (inactive)
same,normalised cell number,[13]; [20],0.94
same,normalised cell number,[13]; [21],0.9
same,z-score,[14]; [22],-0.163 (inactive) and 0.567 (inactive)
same,z-score,[14]; [23],-0.119 and 0.175
same,remaining NAD,[15],10 nM (inactive)
same,luciferase signal,[16],68 AU (inactive)
same,log fold change Tl+ flux,[17],0.0359 (inactive)
same,log fold change Tl+ flux,[18],0.058 (inactive)
same,log fold change Tl+ flux,[19],-0.0307 (inactive)
NC(=O)N1c2ccccc2C=Cc2ccccc21,inhibition,[1],-3.18% (inactive)
same,inhibition,[2],-3.53% (inactive)
same,fluorescence ratio,[3],1.04 (inactive)
same,nuclear beta-catenin stimulation,[4]; at 10 µM,1% (inactive)
same,nuclear beta-catenin stimulation,"[4]; stimulation, at 2 µM",0.9%
same,insulin secretion stimulation,[5],-1.9% (inactive)
same,viability decrease,[6],-2.95% (inactive)
same,tube area decrease,[7],0.8% (inactive)
same,GLP1 secretion stimulation,[8],4.4% (inactive)
same,inhibition of viability,[9],-18.7% (inactive)
same,viability decrease (inhibition),[10],20.2% (inactive)
same,viability decrease (inhibition),[11],-3.3% (inactive)
same,inhibition,[12],4.77% (inactive)
same,red/green cell ratio (normalised),[13],0.88 (inactive)
same,normalised cell number,[13]; [20],1.19
same,normalised cell number,[13]; [21],1.04
same,z-score,[14]; [22],2.18 (active) and 0.491 (inactive) and -0.759 (inactive)
same,z-score,[14]; [23],-0.583 and -0.0689 and -0.563
same,remaining NAD,[15],10 nM (inactive)
same,luciferase signal,[16],36 AU (inactive)
same,log fold change Tl+ flux,[17],-0.0389 (inactive)
same,log fold change Tl+ flux,[18],-0.0114 (inactive)
same,log fold change Tl+ flux,[19],-0.0331 (inactive)
